# Screening results as filed in PubChem.
# Sm TGR block = qHTS Assay for the Inhibitors of Schistosoma Mansoni Peroxiredoxins | Schistosoma mansoni thioredoxin glutathione reductase (TGR), Q962Y6 | purified TGR, DTNB reduction, TNB absorbance 405 nm | Potency, µM (doses to about 114 µM), hits mostly inhibitors | 360,000 tested, 3% active | AID 485364, 2010; further: nearly all actives have a fitted effect of over 60% in size
#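 Kinetic colorimetric format: TGR-catalysed, NADPH-driven DTNB reduction monitored via TNB absorbance. Enzyme dispensed at 20 nM; compound exposure 15 min at room temperature before reaction start.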
# AMA1 RON2 block = qHTS for Inhibitors of AMA1-RON; Towards Development of Antimalarial Drug Lead: Primary Screen; 360,000 tested, 0.2% active; AID 720542, 2013; Potency, µM (highest dose often 58.2 µM), most hits filed as inhibitors; Plasmodium falciparum AMA1 (3D7) - RON2 peptide interaction; AlphaScreen AMA1-biotinylated RON2 peptide binding; further: nearly all actives have a fitted effect of over 45% in size
#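 AMA1 (3D7) with his tag at 25 nM final met compounds first, then biotinylated RON2 peptide at 25 nM; detection used donor plus acceptor beads, 10 µg/mL apiece, read by AlphaScreen after 30 min at room temperature.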
# NS1 function inh = qHTS Assay for Inhibitors of Influenza NS1 Protein Function; Potency, µM (series often up to 46.1 µM); AID 2326, 2010; 270,000 tested, 0.4% active; calls by dose curve; further: actives are rising curves; nearly all actives have a fitted effect of over 50% in size
#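 In this qHTS, NS1 from influenza A is expressed in budding yeast, where it slows growth. Cells are switched from glucose to 2% galactose medium (pH 6.0, -URA), treated with compound, and growth recovery is read at OD600.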
# Pf growth 96h = Primary qHTS for delayed death inhibitors of the malarial parasite plastid, 96 hour incubation | Potency, µM (series often up to 28.7 µM), usual class: inhibitors | 320,000 tested, 6.9% active | P. falciparum luciferase reporter growth, 96 h | AID 504834, 2011
#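 Delayed-death screen, second-generation endpoint: infected erythrocytes, 2% hematocrit, 0.05% parasitemia final; 96 hours at 37 C, 5% CO2; luciferase detection reagent; luminescence decrease equals reduced growth.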
# Pf growth 48h = Primary qHTS for delayed death inhibitors of the malarial parasite plastid, 48 hour incubation; P. falciparum luciferase growth in erythrocytes, 48 h; Potency, µM (top dose mostly 28.7 µM), most hits filed as inhibitors; 310,000 tested, 5.9% active
#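 Here the parasites carry a stable luciferase gene and grow inside erythrocytes in Albumax-based RPMI medium with compound for one erythrocytic cycle. Activity is scored as loss of luminescent signal.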
# Numbers stand for hits; 0 = inactive; ? = inconclusive; - = no result shown; [ ] = another dose, or the depositor's remark. Shown are actives, neighbours in structure and some others; about 11% of the full set was active somewhere. Unless noted, the call rests on the fitted dose curve; in most records, active means well fitted curve in the direction sought with a large enough effect; inconclusive means small, poorly fitted or top-dose-only effect, or another doubt; inactive means no such curve, though single readings can be large; an effect the other way counts as inactive or inconclusive.
SMILES,Sm TGR block,AMA1 RON2 block,NS1 function inh,Pf growth 96h,Pf growth 48h
CC(NC(=O)C1CCN(S(=O)(=O)c2ccc3nc4c(c(C(=O)O)c3c2)CCCC4)CC1)c1ccccc1 (stereo unspecified),0,0,0,0,0
OCCN1CCN(c2cc(C(F)(F)F)nc3ccccc23)CC1,0,0,?,0,11.7µM
CCCCn1c(N)c(C(=O)OCC2CCCO2)c2nc3ccccc3nc21 (stereo unspecified),0,0,0,0,9.3µM
COc1ccc(C(CNC(=O)c2cccc(S(=O)(=O)Nc3ccc(C)cc3)c2)N2CCCCC2)cc1 (stereo unspecified),0,0,-,9.3µM,8.3µM
COc1cc2c(cc1OC)C(c1cc3cc4c(cc3[nH]c1=O)OCO4)N(C(=O)C1CC1)CC2 (stereo unspecified),0,0,0,0,13µM
CCOC(=O)CCCCC(=O)c1[nH]c(=O)[nH]c1CSc1nc(C)cc(C)n1,0[11.4 µM],0,0,0,-
CC1CCCC(NC(=O)NC(=O)COC(=O)c2ccc(O)cc2O)C1C (stereo unspecified),0,0,-,?,7.4µM
CCOC(=O)CCCCC(=O)c1[nH]c(=O)[nH]c1CSc1nnc2c3cc(Br)ccc3n(C)c2n1,0,-,-,0,10µM
CCn1ccc(C(=O)Nc2sc3c(c2C(=O)OC)CCC3)n1,?,0,0,12µM,?
COc1ccc(/C=C2/C(=O)ON=C2c2ccccc2)cc1OC,?,0,0,0,0
COc1ccccc1OCCn1c(NC(=O)c2ccccc2Cl)nc2ccccc21,0,-,-,-,-
CCOC(=O)C1=CCN(S(=O)(=O)c2cccc(Cl)c2)C1c1ccc(F)cc1 (stereo unspecified),-,0,-,-,-
CCOC(=O)N1CCN(C(=O)CSc2nnc(-c3cccc(OC)c3)o2)CC1,0,0,0,-,9.3µM
Cc1ccc(O)c(C(=O)c2cc(C(=O)NCc3ccccc3)c(=O)n(Cc3ccccc3)c2)c1,0,0,0,?,3.7µM
COC(=O)C1=C(c2ccc(OC(F)(F)F)cc2)C[C@@H]2CC[C@H]1N2C(=O)NCc1cc(C)oc1C(F)(F)F,0,0,-,8.28µM,11.7µM
Cc1ccc(N(C)S(=O)(=O)c2cccc(C(=O)NCC(c3ccco3)N3CCCC3)c2)cc1 (stereo unspecified),0,0,-,3.3µM,9.3µM
O=C(Oc1cccc([N+](=O)[O-])c1)c1ccc2c(=O)n3c(nc2c1)CCC3,0,0,-,0,0
Nc1ccc(C(=O)Oc2ccc([N+](=O)[O-])cc2)c(O)c1,28µM,-,0,0,0
COc1cccc(NC(=O)[C@H](C)NC(=O)N2CCn3c2nc2ccccc23)c1,0,0,0,?,?
O=C(Nc1ccc2nc(-c3ccc(Br)o3)[nH]c2c1)c1ccco1,0,0,0,-,?
CC(=O)Nc1ccc(NC(=O)c2cnn(-c3ccccc3)c2C2CCN(C(=O)OC(C)(C)C)CC2)cc1,5µM,-,-,-,-
O=C(CSc1nc2c(c(=O)[nH]1)CCC2)Nc1cccc(Cl)c1,0,0,0,0,0
COc1ccc(-c2cc(=O)oc3cc(OCC(=O)Nc4ccc(CCO)cc4)ccc23)cc1,0,0,0,0,0
CCCN1CCN(C(=O)Cn2c(-c3cccs3)cc3ccccc32)CC1,0,-,-,-,-
CCOc1ccc(NC(=O)Cn2cc(C(=O)C3CC3)c3ccccc32)cc1,0,0,0,5.9µM,0
SMILES,Sm TGR block,AMA1 RON2 block,NS1 function inh,Pf growth 96h,Pf growth 48h
O=C(CCCNS(=O)(=O)c1cccc2nsnc12)NCc1ccccc1,0,0,0,9.3µM,0
CCOC(=O)c1c(NC(C)=O)sc2c(O)c(CN3CCN(CC)CC3)ccc12,0,0,0,0,10µM
Cc1ccc(NC(=O)C(NC2CCCc3ccccc32)c2ccccc2)c([N+](=O)[O-])c1 (stereo unspecified),0,0[2.32 µM],0,?,13.1µM
Fc1ccc(-c2csc3[n+]2CCS3)cc1,0,0,0,4.15µM,10.4µM
O=C(O)CCn1ncc2ccccc2c1=O,0,0,0,0,0
O=C(O)CSc1nnc(-c2ccncc2)n1-c1ccc(Cl)cc1,0,?,0,-,0
Cc1nn(C)cc1CN(C)C(=O)c1nn2c(c1Cl)NC(c1cccs1)CC2C(F)(F)F (stereo unspecified),0,0,0,0,?
CCN1C(=O)c2ccccc2S(=O)c2ccc(C(=O)N3CCN(c4ccc(F)cc4)CC3)cc21 (stereo unspecified),0,-,-,-,-
Cc1ccc(O)c(-c2cc(C(=O)Nc3ccc(S(=O)(=O)Nc4nc(C)cc(C)n4)cc3)[nH]n2)c1,0,0,?,13µM,?
CSCCCNC(=S)N1CCc2ccccc2C1,0,0,-,0,?
CC1CCC(C(C)C)C(OCC(O)CN2CCCC(C)C2)C1 (stereo unspecified),0,0,-,13µM,?
CCc1ccccc1Nc1nc(N)nc(COC(=O)C2CCN(C(=O)c3ccc(F)cc3)CC2)n1,0,0,-,?,11.7µM
NC(=O)COC(=O)c1cc(S(=O)(=O)N2CCOCC2)ccc1N1CCCCC1,0,0,0,?,0
CCCCN(C)c1c(N2CCC(C(=O)OCC)CC2)c(=O)c1=O,0,0,0,0,0
CCOCCCn1c(N)c(C(=O)Nc2sc3c(c2C(=O)OC)CCCC3)c2nc3ccccc3nc21,0,0,?,?,15µM
CC(C)Cn1cc(C(=O)NCc2cccs2)c2c3ccccc3n(C)c2c1=O,0,0,0,8.3µM,?
COc1ccc(-c2noc(C(C)NC(=O)c3ccco3)n2)cc1OC (stereo unspecified),0,0,0,0,0
COc1ccc(N(C(=O)c2snc(C(N)=O)c2N)C(C(=O)NC2CCCC2)c2cccs2)c(OC)c1 (stereo unspecified),0,0,0,0,?
COc1ccc(C2c3cc(OC)c(OC)cc3CC(=O)N2c2cccc(C#N)c2)cc1 (stereo unspecified),0,-,-,-,-
